Data published in ChEMBL document CHEMBL4888484, “Replenishing the malaria drug discovery pipeline: Screening and hit evaluation of the MMV Hit Generation Library 1 (HGL1) against asexual blood stage Plasmodium falciparum ,using a nano luciferase reporter read-out” (2022).
About 540 (0.36%) of roughly 150,000 compounds showed an effect of 50% or more. The sample as a whole holds a higher share of strong results than the screen did.

Each molecule was assayed on Plasmodium falciparum (assay: Primary screen in NF54 nanoGlo assay, in single point, at 2uM, 72h; a lower Z score goes with more inhibition). Conditions: timepoint 72 hour.
Type: functional, Erythrocyte

Row | SMILES | % Inhibition | Z score
1 | c1c[nH]c(-c2nc(C3CCOCC3)n[nH]2)c1 | -6% | 1.12
2 | COc1ccnc(-c2ccc(F)c3cccnc23)c1 | -4% | 0.58
3 | Cc1ccc(C(=O)N2CCC3(CCc4nn(Cc5ccccc5)c(=O)n4CC3)CC2)s1 | -7% | 0.82
4 | CCOc1ccc(Nc2c3ccccc3nc3ccccc23)cc1 | 81% | -10.53
5 | COc1ccc(-c2cc(C(=O)N[C@H]3CCN(c4ccc(=O)n(C)n4)C3)c(C)n2C)cc1 | 67% | -11.23
6 | COc1ccnc(CN2CCC[C@H](c3nc(-c4ccccc4)c[nH]3)C2)c1OC | 69% | -7.6
7 | COc1ccc(C2=C[C@@H](c3cccc(OC)c3)n3ncc(C(=O)Nc4ccccc4)c3N2)cc1 | 6% | -0.59
8 | CN1CCN(S(=O)(=O)N2CCN(Cc3cccn3C)CC2)CC1 | 7% | -0.7
9 | COc1cc(C=C(C(=O)Nc2ccccc2F)C(=O)Nc2ccccc2F)ccc1OCC(=O)Nc1cccc(C(F)(F)F)c1 | 80% | 1.63
10 | COCCNC(=O)[C@@H](C)[C@@H]1CC[C@@]2(C)CC[C@H](NC(=O)CC(C)(C)C)[C@@H](C)[C@@H]2[C@H]1O | 31% | -3.58
11 | Cc1ccc(-c2cn[nH]c2[C@H]2CCCN(C(=O)C(C)(C)O)C2)cc1 | -14% | 2.64
12 | Cc1ccc(CNC(=O)NCC(=O)N2CCC=C(F)C2)cc1 | 0% | 0.03
13 | O=C(O)[C@H]1CCCN(c2nc(-c3ccsc3)nc3ccccc23)C1 | -12% | 2.15
14 | O=C(c1ccccc1)C1C(c2ccccc2)N1C(=O)c1cccc(Cl)c1 (stereo not drawn) | -7% | 0.84
15 | CC(C)CC[C@@]1(C2CC2)NC(=O)N(Cc2ccc(C#N)cn2)C1=O | -14% | 2.83
16 | Cc1ccc(N2C(=O)C3C4C=CC(C4=C4CCCCC4)C3C2=O)cc1Cl (stereo not drawn) | -11% | 1.34
17 | CCN(CC)c1nc2cc(C(=O)NCc3ccc(C)cc3)ccc2c(=O)n1Cc1ccccc1 | 5% | -0.78
18 | CCN(CC)c1ncc(CN2CC[C@H](NS(C)(=O)=O)C2)s1 | -14% | 1.85
19 | Cn1cncc1CCN1CCC[C@H](NC(=O)OC(C)(C)C)C1 | -12% | 1.84
20 | Cc1nn(-c2nc3ccccc3[nH]2)c(O)c1CCC(C)C | 95% | -12.21
21 | COc1ccc(Cl)cc1C(=O)N[C@H]1CCc2nn(C)c(=O)cc2C1 | -18% | 3.11
22 | COc1ccc2cc(C(=O)NCc3ccnc(Oc4ccccc4)c3)[nH]c2c1 | -7% | 1.13

Row | SMILES | % Inhibition | Z score
23 | CCN1CCN(CCN2CC3(CCN(Cc4ccccc4C#N)CC3)OC2=O)CC1 | 2% | -0.49
24 | O=C(c1cc(-c2ccccc2)n[nH]1)N1CCC(N2CCC(Oc3ccccc3F)CC2)CC1 | -12% | 1.48
25 | O=C(NCc1ccc(F)cc1)C1[C@@H]2C=C[C@@]3(CN(Cc4ccccc4Cl)C(=O)[C@H]13)O2 (stereo partly drawn) | -9% | 1.29
26 | O=C(Nc1cnc(-n2ccnc2)nc1)c1ccc(F)cc1 | -18% | 2.84
27 | CCOc1cc(C(=O)Nc2ccc3nc4c(c(Nc5ccc(OC)c(OC)c5)c3c2)CCCC4)cc(OCC)c1OCC | 93% | -11.16
28 | CCN1CCN(C(=O)c2cnc(-c3ccc(F)cc3)nc2N(C)C)CC1 | 3% | -0.5
29 | COc1ccc(-c2nn3c(N4CCN(C)CC4)cc(C)nc3c2C)cc1OC | -11% | 2.19
30 | O=C(NCCc1nccs1)c1n[nH]c2c1CCc1ccccc1-2 | -9% | 1.37
31 | CC(C)(C)OC(=O)N1CCC1CN1CCCC(c2nnc(N)o2)C1 (stereo not drawn) | 32% | -3.65
32 | Cc1cc(C)cc(-n2c(=O)c3sccc3n(CC(=O)Nc3ccc(N(C)C)cc3)c2=O)c1 | 51% | 1.43
33 | Cn1nc(C(=O)NC2CCN(Cc3ccccc3)CC2)c2ccccc2c1=O | 34% | -3.81
34 | CC(=O)NCCn1ccnc1-c1ccc(F)c(F)c1F | -9% | 1.18
35 | CNCCc1c(-c2ccccc2)[nH]n(-c2ccccc2)c1=O | 82% | -6.33
36 | COc1cccc(N2CCC(N3CCC4(CC3)CNC(=O)O4)CC2)c1 | -2% | 0.35
37 | O=C(Cn1ccc([C@H]2CCCNC2)n1)NCc1c(F)cccc1Cl | 0% | -0.03
38 | CCOC(=O)c1ncc(Cl)c(C#N)c1Cl | 50% | 0.88
39 | Cn1nccc1[C@@H]1CN(C(=O)NCc2ccon2)CCO1 | -3% | 0.43
40 | Cc1cnccc1NCCNCc1ccnc(C(C)C)n1 | -15% | 1.39
41 | O=C(c1ccccc1)c1ccc(O)c(CN2CCCN(c3ccc(C(F)(F)F)cn3)CC2)c1O | 84% | -8.75
42 | O=C1CCN(Cc2cc3cc4c(cc3nc2-c2ccc(Cl)cc2)OCO4)CCN1 | 2% | -0.18
43 | CC(C)(N)c1ccc(Cl)c(Cl)c1 | -9% | 1.19
44 | CCC[N+]1(CC#CC2(O)CCCCC2)CCOCC1 | -9% | 1.67
